Activity calls are given as the source filed them.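 How the source made its calls: active means compounds that block the bacterial enzyme AmpC beta-lactamase with detergent present and have a measured Ki; inactive means the rest.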

Chain of Beta-lactamase (Escherichia coli (strain K12)) (P00811 whole entry, looked up): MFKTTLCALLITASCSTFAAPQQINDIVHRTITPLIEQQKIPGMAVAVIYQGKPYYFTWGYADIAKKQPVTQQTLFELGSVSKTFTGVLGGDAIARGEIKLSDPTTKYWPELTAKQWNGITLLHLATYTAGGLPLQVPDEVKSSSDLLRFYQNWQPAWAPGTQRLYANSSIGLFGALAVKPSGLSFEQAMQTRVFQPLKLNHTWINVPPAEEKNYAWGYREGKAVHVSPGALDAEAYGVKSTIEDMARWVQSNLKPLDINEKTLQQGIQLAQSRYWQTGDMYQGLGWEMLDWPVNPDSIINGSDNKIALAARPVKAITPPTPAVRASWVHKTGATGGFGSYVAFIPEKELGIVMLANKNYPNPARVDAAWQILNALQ

The target in this assay is Beta-lactamase (Escherichia coli (strain K12)) (UniProt P00811). In words: Confirmation Cuvette-Based Assay for Inhibitors of AmpC Beta-Lactamase (assay with detergent). To be noted: purified AmpC, nitrocefin hydrolysis absorbance, 0.01% Triton. As to the method:
NIH Molecular Libraries Screening Centers Network [MLSCN] NIH Chemical Genomics Center [NCGC] MLSCN Grant: MH079825-01 Assay Provider: Shoichet, Brian K. This aggregation profiling approach exploits the sensitivity of aggregate formation to detergent. Inhibition of b-lactamase is measured in the presence and absence of 0.01% Triton X-100 (Feng 2007). This particular assay is a confirmation of previous qHTS (Inglese, 2006), Pubchem AID 584, assay with presence of 0.01% Triton X-100. For a related assay without detergent, see AID 585. Compounds that inhibit only in the absence of detergent are considered likely promiscuous aggregators. This confirmation assay is a cuvette-based screen of an oxadiazole carbamate series which is an expansion around docking hit Pubchem SID 4244870.
Reactions were performed in methylacrylate cuvettes in 1 mL of reaction volume. The beta-lactamase assay contained 1 nM AmpC beta-lactamase, 200 uM Nitrocefin and varying amounts of Triton X-100 (either 0.00002% or 0.1%). Compound and enzyme were incubated for 5 minutes before the reaction was initiated by addition of substrate. Nitrocefin hydrolysis was monitored as an increase in absorption at 482 nm on an Agilent 8453 UV-visible spectrophotometer at room temperature.
Turning to `Cn1cc(C[C@H](C(=O)O)N2C(=O)c3ccc(C(=O)O)cc3C2=O)c2ccccc21`, the Ki is 17 µM (active).
Then `O=C(O)c1ccc2c(c1)C(=O)N([C@H](Cc1cccc3ccccc13)C(=O)O)C2=O`, with 5 µM (active).
Then `O=C(O)c1ccc2c(c1)C(=O)N([C@H](Cc1ccc3ccccc3c1)C(=O)O)C2=O`, with 14 µM (active); and `O=C(O)c1ccc2c(c1)C(=O)N([C@H](Cc1ccc(-c3ccccc3)cc1)C(=O)O)C2=O`, with 15 µM (active).
For `CC(C)(C)c1ccc(C[C@H](C(=O)O)N2C(=O)c3ccc(C(=O)O)cc3C2=O)cc1` the value was 11 µM (active); for `O=C(O)c1ccc2c(c1)C(=O)N([C@H](Cc1c3ccccc3cc3ccccc13)C(=O)O)C2=O`, 12 µM (active); for `Cc1ccc(C[C@H](C(=O)O)N2C(=O)c3ccc(C(=O)O)cc3C2=O)c(C)c1`, 17 µM (active).
Regarding `O=C(O)c1ccc2c(c1)C(=O)N([C@H](Cc1c[nH]c3ccccc13)C(=O)O)C2=O`, the inhibition constant Ki is 17 µM (active).

The term Ki denotes a dissociation constant, usually derived from enzyme kinetics or from competition with a known ligand.
